In the library only some 2.8% were active in any assay of this set; here they are far more common.
KDM5B inh = Primary screen for KDM5B Histone Demethylases FDH-coupled qHTS; Lysine-specific demethylase 5B (Homo sapiens), Q9UGL1; KDM5B demethylase, FDH-coupled NADH fluorescence (FDH is formaldehyde dehydrogenase); Potency, µM (top dose mostly 57.7 µM), actives largely listed as inhibitors; 220,000 tested, 2.6% active; AID 1347165, 2019; further: nearly all actives have a fitted effect of over 70% in size
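Compound dilutions met 200 nM (final) KDM5BΔAP for 10 min at room temperature before substrate addition. The substrate mix held 12.5 µM H3K4me3 with cofactors 25 µM α-ketoglutarate and 50 µM Fe²⁺. NADH signal gain over 30 min defined activity.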
IP6K1 inhibitor = Primary qHTS assay for small molecule inhibitors of Inositol hexaphosphate kinase 1 (IP6K1). Inositol hexakisphosphate kinase 1 (Homo sapiens), Q92551. IP6K1 kinase, ADP-Glo luminescence, 2 h; active compounds read low. activity change, % (series mostly up to about 58 µM). 140,000 tested, 0.81% active. AID 1645851, 2021; in the data active means activity change below about -25%
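ADP-Glo luminescence measures ADP made by human IP6K1 during a 2 h RT reaction with ATP/IP6 (mix at 1.3 mM/130 uM); top library doses 57.5 and 19.1 uM final.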
SNCA viab count = GF-AFC viability counterscreen for inhibitors of alpha-synuclein gene (SNCA) expression | HEK-293-SNCA-luc viability, GF-AFC fluorescence, 24 h | Potency, µM (series often up to 57.1 µM), usual class: cytotoxic | 150,000 tested, 0.12% active; further: nearly all actives have a fitted effect of over 30% in size
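Cytotoxicity counterscreen: after 24 h compound treatment of genome-edited SNCA-luciferase HEK-293 cells, live-cell protease substrate GF-AFC read by fluorescence after 30 min; activity scaled between DMSO (0%) and medium-only (-100%), curves Hill-fitted.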
SNCA expr inh = Primary qHTS assay for inhibitors of alpha-synuclein gene (SNCA) expression. HEK-293 SNCA-luciferase knock-in, luminescence, 24 h. Potency, µM (doses to about 57.2 µM), actives largely listed as inhibitors. 140,000 tested, 0.17% active. AID 1671194, 2021; further: nearly all actives have a fitted effect of over 45% in size
IP6K1 conf = Confirmatory qHTS assay for small molecule inhibitors of Inositol hexaphosphate kinase 1 (IP6K1). shares compounds with IP6K1 inhibitor. recombinant IP6K1 kinase, ADP-Glo luminescence, 2 h. Potency, µM (titrated, usually from 49 µM), usual class: inhibitors. 1,200 tested, 13% active; further: nearly all actives have a fitted effect of over 65% in size
Hits are given with their value; 0 = inactive; ? = inconclusive; - = no result shown; [ ] = remark or other dose. Unless noted, the call rests on the fitted dose curve; in most records, active means well fitted curve in the direction sought with a large enough effect; inconclusive means small, poorly fitted or top-dose-only effect, or another doubt; inactive means no such curve, though single readings can be large; an effect the other way counts as inactive or inconclusive.

SMILES	KDM5B inh	IP6K1 inhibitor	SNCA viab count	SNCA expr inh	IP6K1 conf
CN(C)c1ccc(C2CC(c3c(O)n(C4CCCCC4)c(=O)[nH]c3=O)=Nc3ccccc3S2)cc1 (configuration not stated)	?	-32	0	0	0
Cc1cc(C(=O)OCC(=O)c2cc(C)n(CCc3ccccc3)c2C)c2ccccc2n1	0	-	-	-	-
Cc1ccc2c(n1)N(C)[C@H](CO)CCN(C(=O)Nc1ccccc1)C2	0	0	0	0	-
CCc1ccc(CNC(=O)C2CCN(C(=O)N3CC(CC)Oc4ccc(C)cc43)CC2)cc1 (configuration not stated)	0	0	?	?	-
CN(C)C(=O)N1C2CCC1CN(c1ccc(C(F)(F)F)cc1)C2	0	-27	0	?	?
CCn1c2ccccc2c2cc(CN3CCN(Cc4ccccc4C)CC3)ccc21	?	-28	0	0	0
O=C(c1ccc2cc[nH]c2c1)N1CCC(N2C(=O)C3(CCCCC3)C2c2ccncc2)CC1 (configuration not stated)	?	0	0[12.5 µM]	0	-
CNC(=O)C1(N2CCC[C@H]2C(=O)NCCN2CCOCC2)CCCCC1	?	0	0	0	-
O=C(c1cc(Br)cn2ccnc12)N1CCC(N2CCNC2=O)CC1	?	0	0	0	-
Cc1cc(C(=O)NC2CC(c3nnc(CN(C)C)n3C)C2)c2c(C)noc2n1 (configuration not stated)	0	-29	0	0	0
O=C1C[C@@H](c2ccc(O)cc2)Oc2cc(O)ccc21	-	-35	0	-	?
CC1(C)C(=O)N(CCOc2ccccc2)[C@H]2CN(Cc3c[nH]c4ccccc34)C[C@H]2[S+]1(=O)[O-]	0	0	0	0	-
O=C1NC(=O)/C(=C/c2ccc3c(c2)OC(F)(F)O3)S1	-	-37	0	0	?
COc1cccc(OC(=O)CSc2nnc(-c3ccc4c(c3)OCO4)o2)c1	?	-32	0	?	?
COC(=O)N1CCN(Cc2ccccc2-c2ccc(C)c(Cl)c2)CC1	-	0	0[12.5 µM]	0	-
CC(Sc1nc2ccccc2[nH]1)C(=O)NC(=O)NC12CC3CC(CC(C3)C1)C2 (configuration not stated)	0	-	-	-	-
COc1ccc(-c2cn3c(n2)sc2cc(C(=O)NCCCN4CCCCCC4)ccc23)cc1	?	-62	0	0	0
O=C(NCCN1CCCCCC1)C1CCC1	0	-	-	-	-
c1cc2nc(C3CCCCN3)[nH]c2cn1 (configuration not stated)	?	0	0	0	-
Cc1cc(C)cc(NC(=O)C2CCCCC2)c1	0	-	-	-	-
Cc1ccc(C(=O)Nc2ccc(S(=O)(=O)O)c3cc(S(=O)(=O)O)cc(S(=O)(=O)O)c23)cc1NC(=O)c1cccc(NC(=O)Nc2cccc(C(=O)Nc3cc(C(=O)Nc4ccc(S(=O)(=O)O)c5cc(S(=O)(=O)O)cc(S(=O)(=O)O)c45)ccc3C)c2)c1	-	-95	?	0	3.3µM
O=C(Nc1nnc(N2CCCCCC2)s1)Nc1cc(F)ccc1F	0	-29	0	0	0
COCc1ccc(C(=O)N[C@@H]2COCC[C@@H]2OCc2c(C)noc2C)o1	0	0	0	0	-
Cc1ccc2c(c1)N(C(=O)N1CCC(C(=O)NCc3cccc(Br)c3)CC1)CCO2	0	-102	0	0	0
CC(C)c1cc(C(C)C)c(CC(=O)NS(=O)(=O)Oc2c(C(C)C)cccc2C(C)C)c(C(C)C)c1	-	-32	0	0	?
Cc1ccc(NC(=O)C(=O)NCC(c2ccc3c(c2)OCO3)N2CCN(C)CC2)cc1C (configuration not stated)	0	-27	0	?	0
CCC(=O)c1c(O)cc(O)cc1O	-	-29	0	0	?
O=C(COc1ccc(Cl)cc1Cl)Nc1ccc2oc(-c3cccnc3)nc2c1	0	-	-	-	-
Cc1noc(C)c1-c1cc2cc(CN(C)C)oc2c(N2CCN(Cc3ccccc3)CC2)n1	?	0	0	0	-

Assay outcomes deposited in PubChem BioAssay by National Center for Advancing Translational Sciences (NCATS).
